Screens deposited in PubChem by National Center for Advancing Translational Sciences (NCATS).
An excerpt weighted towards active compounds, which were near 19% of everything screened.
Pf growth 96h = P. falciparum growth inhibition at 96 hour, primary screen for plastid delayed-death inhibitors; P. falciparum luciferase reporter growth, 96 h; AID 504834; 320,000 tested, 6.9% active; Potency, µM (titrated, usually from 28.7 µM), inactives show at the top dose activity change, negative = inhibition, actives largely listed as inhibitors; note: potency is the fitted concentration of half-maximal effect; % is set by controls: 0 for no effect and ±100 for the full control effect
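Infected RBCs, 2% Hct / 0.05% parasitemia final; luciferase-reporter P. falciparum; cpd 96 h, 37 C, 5% CO2; luciferase detection reagent; luminescence.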
Shiga inhibitor = inhibitors of Shiga toxin in Vero cells. Vero cells, Shiga toxin protein synthesis inhibition reporter. AID 2315. 290,000 tested, 9.2% active. inhibition, % at 38.7 µM; in the data active = inhibition mostly above about 28%, no sharp cut-off; inactive = mostly below about 43%; note: 0% is about no effect
SARS PLP yeast = blocks SARS-CoV papain-like protease in a yeast assay; 330,000 tested, 0.19% active; AID 485353; Potency, µM (doses to about 32.9 µM), for inactives: top-dose activity, positive = growth rescue, most hits filed as activators; S. cerevisiae expressing SARS-CoV PLpro, growth rescue; calls by dose curve; note: potency is the fitted concentration of half-maximal effect; 0% is about no effect; nearly all actives have a fitted effect of over 55% in size
CHX counter = affects cycloheximide protein synthesis inhibition readout, counter-screen. max response, %. cell reporter, cycloheximide protein synthesis inhibition counterscreen. 300,000 tested, 12% active; in the data active = max response mostly above about 13%, no sharp cut-off; inactive = mostly below about 14%; note: read at 38.3 µM for the half of the compounds with a filed dose; 0% is about no effect
Pf growth 48h = P. falciparum growth inhibition at 48 hours (one generation); P. falciparum luciferase growth in erythrocytes, 48 h; Potency, µM (series often up to 28.7 µM), for the others: top-dose activity change, negative = inhibition, hits mostly inhibitors; 310,000 tested, 5.9% active; AID 504832; note: potency is the fitted concentration of half-maximal effect; % is set by controls: 0 for no effect and ±100 for the full control effect
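A one-generation exposure of luciferase-tagged malaria parasites in RPMI 1640/Albumax erythrocyte culture, 37 C and 5% CO2. Inhibition is inferred from decreased luminescence after adding detection reagent.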
AMA1 RON2 block = AMA1-RON2 (P. falciparum) interaction inhibition; AlphaScreen AMA1-biotinylated RON2 peptide binding; 360,000 tested, 0.2% active; Potency, µM (doses to about 58.2 µM), without a hit: at the top dose activity change, negative = inhibition, actives largely listed as inhibitors;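 note: potency is the fitted concentration of half-maximal effect; 0% = vehicle wells and -100% = peptide control; nearly all actives have a fitted effect of over 45% in size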
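AMA1 (3D7) with his tag at 25 nM final met compounds first, then biotinylated RON2 peptide at 25 nM; detection used donor plus acceptor beads, 10 µg/mL apiece, read by AlphaScreen after 30 min at room temperature.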
An asterisk follows results filed as active; ? = inconclusive; · = no result given; + = active, no number; [ ] = remark or other dose. Unless noted, calls come from the whole dose curve; as a rule, active = well fitted curve in the direction sought with a large enough effect; inconclusive = small, poorly fitted or top-dose-only effect, or another doubt; inactive = no such curve, though single readings can be large; an effect the other way counts as inactive or inconclusive.

SMILES	Pf growth 96h	Shiga inhibitor	SARS PLP yeast	CHX counter	Pf growth 48h	AMA1 RON2 block
COC(=O)c1c(NC(=O)c2cccs2)sc2c1CCC(C)C2 (centres undefined)	109%	34	1%	-3	87%	0%
CCCNC(=O)/C=C/C(=O)O	49%	-10	3%	13	6%	15%
O=C(Cn1ncc(N2CCCC2)c(Cl)c1=O)c1ccc(Cl)cc1	245%	90*	-1%	38*	146%	-10%
CN(C(=O)c1ccc(NC(=O)Cc2cccc(NC(=O)C3CCCN(C(=O)C4CCC4)C3)c2)cc1)C1CC1 (centres undefined)	·	·	·	·	·	5%
COc1ccc(C(C#N)=C2C=CC(=NO)C=C2)cc1	?	-3	-21%	18*	?	16µM*
CC1(C)CCCN(C(=O)c2ccc3c(c2NCCO)C(=O)c2ccccc2C3=O)C1	?	2	-5%	-5	13µM*	?
CCC(Sc1nc(-c2ccccc2)cc(=O)[nH]1)C(=O)O (centres undefined)	25%	-12	7%	-3	28%	-1%
Cc1cccc2nc(-c3ccccc3)nc(N[C@@H](CO)c3ccccc3)c12	13µM*	-11	-81%	4	13µM*	-14%
O=C1NC(=O)C(Cc2ccc(OCCN3COc4ccccc4C3=O)cc2)S1 (centres undefined)	·	9	·	25*	·	·
O=C(CSc1nnc(-c2ccccc2)o1)N1CCN(c2ccccc2)CC1	-4%	9	7%	4	21%	0%
CC(C)(C)c1cc[n+](-c2[nH]c(=O)sc2/C=N/NC([S-])=Nc2ccccc2)cc1	6%	-5	-6%	-2	?	73%
O=C(Nc1ccc(N2CCOCC2)c(Cl)c1)c1ccccc1Cl	?	60*	0%	30*	66%	-4%
CC[C@@]12C(=O)N(c3ccc(C)cc3)C(=O)N1[C@H](c1cccc(C)c1)[C@@H]1C(=O)N(Cc3ccccc3)C(=O)[C@@H]12	?	·	-2%	·	?	7%
CC[C@]12c3[nH]c4ccc(OC)cc4c3CCN1C(=O)C(CC(=O)NCCC1=CCCCC1)C[C@@H]2C(=O)N1CCN(C(=O)C2CC2)CC1 (some centres undefined)	·	·	-12%	·	·	-2%
CCCn1cnc2cc(NC(=O)c3ccco3)ccc21	45%	80*	1%	63*	25%	-11%
CCC(=O)c1c(O)cc(O)cc1O	?	·	·	·	-18%	·
C=CCc1cc(Cl)ccc1OCCOCCNC(C)CC (centres undefined)	?	12	0%	2	?	3%
CC(=O)Nc1nc2cc3c(cc2s1)OCO3	251%	96*	4%	31*	·	-6%
CC1CCN(C(=O)C2CCC(=O)N(Cc3ccc(Cl)cc3)C2)CC1 (centres undefined)	-21%	-4	0%	-3	-6%	1%
O=C(Nc1ccc2oc(-c3ccccc3F)nc2c1)c1ccc([N+](=O)[O-])o1	35%	24	-2%	0	?	2%
CCNS(=O)(=O)c1ccc(CCC(=O)Nc2cc(Cl)ccc2Oc2ccccc2)cc1	8.3µM*	-15	-3%	-1	?	0%
C=C1SC(=Nc2c(C)cc(C)cc2C)N(C(=O)c2sc3ccccc3c2Cl)C12CCCCC2	1.7µM*	-3	-1%	-3	?	-7%
CC(C)C(NC(=O)c1ccc(F)cc1)C(=O)NCC1CCCO1 (centres undefined)	4%	-5	1%	-2	46%	0%
COc1ccc(C2c3[nH]c4ccccc4c3C[C@H]3C(=O)N(C4CCN(Cc5ccccc5)CC4)CC(=O)N23)cc1OC (some centres undefined)	1.5µM*	-7	1%	-2	1.5µM*	-12%
CCCNC(=O)NNC(=O)c1ccc(F)cc1	20%	16	3%	6	-28%	3%
SMILES	Pf growth 96h	Shiga inhibitor	SARS PLP yeast	CHX counter	Pf growth 48h	AMA1 RON2 block
CCN(CC)S(=O)(=O)c1ccc(N2CCCC2)c(NC(=O)c2ccncc2)c1	-1%	-15	1%	-1	6%	-7%
CC(OC(=O)c1ccc(O)cc1)C(=O)Nc1nc(-c2ccccc2)cs1 (centres undefined)	?	·	-3%	·	6.6µM*	-4%
Cc1ccc(C(=O)NCC(=O)OC(C)C(=O)Nc2ccc(N(C)C)cc2)cc1C (centres undefined)	13%	4	-4%	9	39%	?
CCN(CC)S(=O)(=O)c1ccc(N2CCOCC2)c(NC(=O)C23CC4CC(CC(Cl)(C4)C2)C3)c1	3.7µM*	-6	2%	1	8.3µM*	-19%
CC(C)c1[nH]nc2c1C(c1cccc(OC(=O)N3CCOCC3)c1)C(C#N)=C(N)O2 (centres undefined)	12µM*	27	-4%	-1	-21%	11%
Cc1ccc(-n2nc3c(=O)n(CCCC(=O)N4CCC(C(N)=O)CC4)nc(C)c3c2C)cc1	?	-4	2%	7	10µM*	7%
C(=C\c1nc2ccccc2[nH]1)/c1ccccc1	?	68*	-34%	21*	-35%	9%
COc1ccc2oc(=O)c(C(=O)NC3CCCCCC3)cc2c1	?	·	-1%	23*	31%	-8%
NC(=O)CSc1nnc(SCc2ccc(F)cc2)s1	?	26	0%	13	24%	-12%
NNC(=O)c1ccc(COc2cccc3ccccc23)o1	24%	22	1%	8	-19%	73%
CCOC(=O)c1cc(C(=O)Nc2ccc(C)c(F)c2)nn1C	248%	62*	-9%	44*	110%	-11%
CC(C)CNC(=O)c1cc(-c2ccco2)on1	18%	+	1%	35*	273%	14%
Cc1cc(N2CCN(C)CC2)nc2ccc(NC(=O)c3ccc4c(c3)OCO4)cc12	·	38	-8%	20*	9.3µM*	9%
CCc1cc(C(=O)Nc2cc(S(=O)(=O)N(CC)CC)ccc2N2CCOCC2)sc1C	9.3µM*	·	-4%	·	?	8%
COC(=O)Cc1[nH]n(-c2nc3ccccc3s2)c(=O)c1C(C)=Nc1ccc(C)cc1	7%	93*	-1%	35*	-32%	90%
O=C1NC(Cc2ccccc2)c2nc3cc(F)ccc3c(=O)n2-c2ncccc21 (centres undefined)	·	·	·	·	·	3%
CC(C)OC(=O)Cc1ccccc1	36%	·	3%	·	12%	2%
CCSc1ccc(-c2cc(NC=O)c3ncc(-c4cccc(C(=O)NCCN(C)C)c4)n3c2)cc1	·	·	·	·	·	-10%
Cc1c(C)c2ccc(OCC(=O)NCc3ccccn3)cc2oc1=O	0%	-7	6%	-6	?	-8%
Cc1cc2c(c(=O)n1Cc1cccnc1)C(c1ccccc1)C(C#N)=C(N)O2 (centres undefined)	3%	-9	0%	-1	?	4%
Nc1c(C(=O)Nc2ccccc2)sc2nc(-c3ccco3)ccc12	15%	95*	-2%	27*	16%	-7%
O=C(OCc1ccccc1F)c1cc(S(=O)(=O)N2CCCCC2)ccc1N1CCOCC1	·	·	·	·	·	-7%
